The source made the active and inactive calls. The calls were made as follows: active = hit-call score of the fitted dose curve at least 0.9, where 1 is the maximum; inactive = score below 0.9.
Experiments:
[1] = target: Bile acid receptor (Homo sapiens) (UniProt Q96RI1); test: ATG_IR1_CIS: Attagene CIS-FACTORIAL HepG2 Assay for human Nuclear Receptor Subfamily 1 Group H Member 4 (NR1H4), IR1 submotif (AID 2282946); settings: IR1 reporter transcription, actives raise or lower the signal
Procedure, shortened: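 Readout: reporter transcript levels by RT-PCR with fluorescent capillary electrophoresis, from HepG2 cells transiently transfected with multiplexed cis-regulated reporters and dosed 24 h. Gain- or loss-of-signal fitted versus DMSO negative control.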

[2] = ATG_GRE_CIS: Attagene CIS-FACTORIAL HepG2 Assay for human Glucocorticoid Response Elements (GRE) (AID 2282947); settings: HepG2 GRE cis-reporter, Attagene multiplex mRNA; actives raise or lower the signal
Procedure, shortened: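 Cells (HepG2) bearing transfected cis-promoter reporter transcription units were treated with chemical for 24 hours. Reporter mRNA was measured via RT-PCR with capillary electrophoresis, and activity was fitted in both directions relative to DMSO.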

[3] = ATG_ISRE_CIS: Attagene CIS-FACTORIAL HepG2 Assay for human Interferon Regulatory Factor 1 (IRF1) binding to an Interferon-Stimulated Response Element (ISRE) (AID 2282948); settings: HepG2 ISRE cis-reporter (Attagene), mRNA transcription readout; actives raise or lower the signal
Procedure, shortened: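 Signal reflects induction or loss of ISRE-linked reporter mRNA in transiently transfected HepG2 cells after a 24 h treatment, detected by fluorescent RT-PCR fragments on capillary electrophoresis and normalised to DMSO.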

[4] = ATG_M_32_CIS: Attagene CIS-FACTORIAL HepG2 Assay for M32 Transcription Factor (Internal Marker) (AID 2282949); settings: HepG2 Attagene cis-factorial M32 reporter, mRNA; actives raise or lower the signal;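 also: background control marker of the multiplexed CIS panel rather than a real target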
Procedure, shortened: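 HepG2 human liver cells transiently transfected with cis-promoter-driven multiple reporter transcription units, dosed 24 h. Reporter mRNA quantified by RT-PCR, FAM-labelled primer extension, HpaI digest and capillary electrophoresis; bidirectional fit versus DMSO baseline.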

[5] = ATG_M_06_CIS: Attagene CIS-FACTORIAL HepG2 Assay for M06 Transcription Factor (Internal Marker) (AID 2282950); settings: HepG2 Attagene CIS-FACTORIAL M06 internal marker reporter; actives raise or lower the signal
Procedure, shortened: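 Steps: transfect HepG2 with multiplexed cis-element reporter constructs; dose chemical 24 h; extract RNA with DNase treatment; reverse-transcribe, PCR-amplify, 6-FAM label, HpaI digest; separate fragments by capillary electrophoresis. Activity fitted both directions versus DMSO.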

[6] = target: Hypoxia-inducible factor 1-alpha (Homo sapiens) (UniProt Q16665); test: ATG_HIF1a_CIS: Attagene CIS-FACTORIAL HepG2 Assay for human Hypoxia Inducible Factor 1 (HIF1A) (AID 2282951); settings: HepG2 Attagene cis-factorial HIF1a reporter transcription; actives raise or lower the signal
Hypoxia-inducible factor 1-alpha (Homo sapiens), sequence (Q16665 whole entry, looked up): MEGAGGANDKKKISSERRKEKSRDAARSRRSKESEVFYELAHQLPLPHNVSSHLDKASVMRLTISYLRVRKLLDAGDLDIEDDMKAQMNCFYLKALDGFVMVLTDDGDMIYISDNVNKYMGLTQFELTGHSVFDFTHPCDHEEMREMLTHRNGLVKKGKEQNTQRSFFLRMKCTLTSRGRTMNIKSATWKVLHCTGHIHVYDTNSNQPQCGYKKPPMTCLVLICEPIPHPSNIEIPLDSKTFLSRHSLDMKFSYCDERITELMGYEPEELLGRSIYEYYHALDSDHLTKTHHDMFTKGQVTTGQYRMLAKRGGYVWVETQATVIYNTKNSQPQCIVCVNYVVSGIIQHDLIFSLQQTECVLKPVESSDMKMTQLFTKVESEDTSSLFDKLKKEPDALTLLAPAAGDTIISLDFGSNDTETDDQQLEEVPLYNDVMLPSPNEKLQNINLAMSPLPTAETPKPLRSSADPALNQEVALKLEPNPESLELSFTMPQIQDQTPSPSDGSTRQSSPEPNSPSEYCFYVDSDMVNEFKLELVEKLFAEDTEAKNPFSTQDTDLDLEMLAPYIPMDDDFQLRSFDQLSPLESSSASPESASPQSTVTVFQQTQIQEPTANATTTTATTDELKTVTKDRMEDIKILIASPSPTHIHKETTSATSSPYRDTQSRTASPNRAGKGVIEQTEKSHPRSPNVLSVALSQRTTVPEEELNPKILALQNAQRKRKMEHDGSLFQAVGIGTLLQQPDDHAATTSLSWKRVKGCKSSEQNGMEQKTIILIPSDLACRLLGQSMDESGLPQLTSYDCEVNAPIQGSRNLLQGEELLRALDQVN
Procedure, shortened: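 HepG2 cells transiently transfected with multiplexed cis-promoter reporter units; reporter mRNA read 24 h after dosing by RT-PCR, 6-FAM primer-extension labelling, HpaI digestion and capillary electrophoresis. Bidirectional fit versus DMSO baseline.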

[7] = target: Heat shock factor protein 1 (Homo sapiens) (UniProt Q00613); test: ATG_HSE_CIS: Attagene CIS-FACTORIAL HepG2 Assay for human Heat Shock Transcription Factor 1 (HSE) (AID 2282953); settings: HepG2 HSE cis-reporter, Attagene RNA transcription; actives raise or lower the signal
Heat shock factor protein 1 (Homo sapiens), sequence (Q00613 whole entry, looked up, the tested form may be a part): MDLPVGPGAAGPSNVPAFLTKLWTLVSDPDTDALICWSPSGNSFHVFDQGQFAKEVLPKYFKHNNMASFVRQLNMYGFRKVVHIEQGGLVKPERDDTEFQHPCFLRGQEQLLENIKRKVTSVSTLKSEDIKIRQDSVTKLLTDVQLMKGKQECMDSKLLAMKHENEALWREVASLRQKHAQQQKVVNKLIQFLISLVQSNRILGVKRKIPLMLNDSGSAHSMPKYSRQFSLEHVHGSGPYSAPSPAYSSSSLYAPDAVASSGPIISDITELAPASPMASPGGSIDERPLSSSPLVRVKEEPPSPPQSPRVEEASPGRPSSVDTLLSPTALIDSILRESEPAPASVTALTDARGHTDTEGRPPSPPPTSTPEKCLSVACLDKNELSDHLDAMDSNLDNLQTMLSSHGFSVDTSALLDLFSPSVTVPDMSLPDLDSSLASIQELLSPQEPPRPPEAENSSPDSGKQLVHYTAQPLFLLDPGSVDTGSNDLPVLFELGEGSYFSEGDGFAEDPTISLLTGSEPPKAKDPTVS
Procedure, shortened: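 Cells were transfected with cis-element-driven reporter constructs, dosed for 24 h, then total RNA was reverse-transcribed and reporter cDNA amplified, FAM-labelled and digested with HpaI. Fragments were resolved by capillary electrophoresis; gain or loss was fitted against DMSO.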

[8] = ATG_MRE_CIS: Attagene CIS-FACTORIAL HepG2 Assay for human Metal Responsive Element (MRE) (AID 2282954); settings: HepG2 MRE cis-reporter transcription, Attagene multiplex; actives raise or lower the signal
Procedure, shortened: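 Cells were transfected with cis-promoter reporter transcription units, then dosed for 24 h. RNA was reverse-transcribed, amplified, fluorescently labelled and resolved by capillary electrophoresis, and activity was fitted in both directions relative to DMSO.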

[9] = ATG_PBREM_CIS: Attagene CIS-FACTORIAL HepG2 Assay for human Phenobarbital-responsive Enhancer Module (PBREM) (AID 2282955); settings: HepG2 PBREM cis-reporter, Attagene multiplexed transcription; actives raise or lower the signal
Procedure, shortened: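 HepG2 cells transiently transfected with multiple cis-regulated reporter transcription units; endogenous factor activity at the PBREM element measured as reporter mRNA 24 h after dosing, via RT-PCR and capillary electrophoresis of fluorescent fragments; bidirectional fitting versus DMSO.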

[10] = target: Paired box protein Pax-6 (Homo sapiens) (UniProt P26367); test: ATG_Pax6_CIS: Attagene CIS-FACTORIAL HepG2 Assay for human Paired Box 6 (PAX6) (AID 2282956); settings: HepG2 CIS-FACTORIAL PAX6 reporter transcription, RNA readout; actives raise or lower the signal
Paired box protein Pax-6 (Homo sapiens), sequence (P26367 whole entry, looked up): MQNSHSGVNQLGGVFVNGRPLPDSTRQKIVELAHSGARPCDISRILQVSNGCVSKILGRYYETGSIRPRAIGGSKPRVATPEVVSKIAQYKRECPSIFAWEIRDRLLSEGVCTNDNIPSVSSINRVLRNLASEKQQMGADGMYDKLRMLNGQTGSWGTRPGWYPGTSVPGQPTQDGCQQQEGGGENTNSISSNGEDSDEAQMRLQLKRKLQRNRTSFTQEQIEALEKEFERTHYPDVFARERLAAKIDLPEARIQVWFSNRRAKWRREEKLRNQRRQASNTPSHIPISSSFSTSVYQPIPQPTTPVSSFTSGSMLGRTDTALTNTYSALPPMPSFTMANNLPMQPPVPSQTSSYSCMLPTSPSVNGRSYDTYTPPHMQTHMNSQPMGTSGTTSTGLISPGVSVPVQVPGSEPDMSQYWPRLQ
Procedure, shortened: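 Values derive from bidirectional curve fitting of reporter mRNA signal relative to DMSO. HepG2 cells bearing transfected cis-regulated MRTUs were exposed for 24 h; transcripts were read by RT-PCR and capillary electrophoresis.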

[11] = ATG_PXRE_CIS: Attagene CIS-FACTORIAL HepG2 Assay for human Pregnane X Receptor Element (PXRE) (AID 2282957); settings: HepG2 Attagene CIS-FACTORIAL PXRE reporter, mRNA; actives raise or lower the signal
Procedure, shortened: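 Bidirectional activity, baselined to DMSO, derived from reporter mRNA fluorescence (RT-PCR plus capillary electrophoresis) in HepG2 cells bearing cis-promoter reporter units, 24 h exposure.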

[12] = ATG_PPRE_CIS: Attagene CIS-FACTORIAL HepG2 Assay for human Peroxisome Proliferator-activated Response Element (PPRE) (AID 2282958); settings: HepG2 PPRE cis-element reporter, Attagene transcription factor profiling; actives raise or lower the signal
Procedure, shortened: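 HepG2 cells transiently transfected with multiplexed cis-element reporter units measure endogenous transcription factor activity. After 24 h compound exposure, reporter mRNA is quantified by RT-PCR, 6-FAM labeling, HpaI digestion and capillary electrophoresis; bidirectional fits are made against DMSO baseline.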

[13] = ATG_RORE_CIS: Attagene CIS-FACTORIAL HepG2 Assay for human RAR-related Orphan Receptor Element (RORE) (AID 2282959); settings: HepG2 Attagene cis-factorial RORE reporter, mRNA; actives raise or lower the signal
Procedure, shortened: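 HepG2 cells transiently transfected with multiple cis-element reporter transcription units, exposed to chemical for 24 h. Reporter mRNA quantified by RT-PCR, 6-FAM primer-extension labeling, HpaI digestion and capillary electrophoresis; bidirectional fit versus DMSO baseline.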

[14] = ATG_Sox_CIS: Attagene CIS-FACTORIAL HepG2 Assay for human SRY-box transcription factor (SOX) (AID 2282960); settings: HepG2 Attagene cis-factorial SOX reporter, mRNA; actives raise or lower the signal
Procedure, shortened: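 HepG2 cells transiently transfected with cis-element-driven multiple reporter transcription units, dosed 24 h; reporter mRNA measured by RT-PCR, FAM labelling, HpaI digestion and capillary electrophoresis. Bidirectional fit versus DMSO baseline.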

[15] = target: Transcription factor Sp1 (Homo sapiens) (UniProt P08047); test: ATG_Sp1_CIS: Attagene CIS-FACTORIAL HepG2 Assay for human Specificity Protein 1 (Sp1) (AID 2282961); settings: HepG2 Sp1 cis-reporter transcription, actives raise or lower the signal
Transcription factor Sp1 (Homo sapiens), sequence (P08047 whole entry, looked up): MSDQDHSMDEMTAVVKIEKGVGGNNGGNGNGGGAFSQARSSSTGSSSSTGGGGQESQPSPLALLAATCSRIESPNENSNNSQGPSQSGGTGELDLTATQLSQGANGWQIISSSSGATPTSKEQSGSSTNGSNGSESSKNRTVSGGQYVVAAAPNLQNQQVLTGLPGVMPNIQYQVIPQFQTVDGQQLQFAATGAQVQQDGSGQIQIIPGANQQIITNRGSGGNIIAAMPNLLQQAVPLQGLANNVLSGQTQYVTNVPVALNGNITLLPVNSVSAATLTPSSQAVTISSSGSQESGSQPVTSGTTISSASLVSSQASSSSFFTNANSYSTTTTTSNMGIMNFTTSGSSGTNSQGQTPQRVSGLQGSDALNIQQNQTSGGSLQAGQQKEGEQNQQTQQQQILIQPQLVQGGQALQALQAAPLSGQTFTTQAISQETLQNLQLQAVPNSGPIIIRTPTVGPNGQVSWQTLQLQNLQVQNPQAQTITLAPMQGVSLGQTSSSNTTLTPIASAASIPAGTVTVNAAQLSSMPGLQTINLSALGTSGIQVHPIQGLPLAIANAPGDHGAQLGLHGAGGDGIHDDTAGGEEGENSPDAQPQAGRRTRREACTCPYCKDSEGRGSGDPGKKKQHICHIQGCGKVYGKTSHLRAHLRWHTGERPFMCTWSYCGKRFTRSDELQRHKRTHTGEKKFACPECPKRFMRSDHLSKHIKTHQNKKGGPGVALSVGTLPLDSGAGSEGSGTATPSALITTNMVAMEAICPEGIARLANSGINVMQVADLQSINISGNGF
Procedure, shortened: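 HepG2 cells transiently transfected with multiple reporter transcription units driven by cis-regulatory elements; Sp1-responsive reporter mRNA measured 24 h after dosing by RT-PCR and capillary electrophoresis fluorescence, fitted bidirectionally against DMSO baseline.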

[16] = ATG_SREBP_CIS: Attagene CIS-FACTORIAL HepG2 Assay for human Sterol Regulatory Element Binding (SREBP) (AID 2282962); settings: HepG2 Attagene cis-factorial SREBP reporter, mRNA; actives raise or lower the signal
Procedure, shortened: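 Values derive from bidirectional curve fitting with DMSO as baseline. The underlying measurement is reporter mRNA from cis-element-regulated units in transiently transfected HepG2, quantified by RT-PCR and capillary electrophoresis after 24 h exposure.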

[17] = target: Signal transducer and activator of transcription 3 (Homo sapiens) (UniProt P40763); test: ATG_STAT3_CIS: Attagene CIS-FACTORIAL HepG2 Assay for human Signal Transducer and Activator of Transcription 3 (STAT3) (AID 2282963); settings: HepG2, Attagene cis-factorial STAT3 reporter transcription; actives raise or lower the signal
Signal transducer and activator of transcription 3 (Homo sapiens), sequence (P40763 whole entry, looked up): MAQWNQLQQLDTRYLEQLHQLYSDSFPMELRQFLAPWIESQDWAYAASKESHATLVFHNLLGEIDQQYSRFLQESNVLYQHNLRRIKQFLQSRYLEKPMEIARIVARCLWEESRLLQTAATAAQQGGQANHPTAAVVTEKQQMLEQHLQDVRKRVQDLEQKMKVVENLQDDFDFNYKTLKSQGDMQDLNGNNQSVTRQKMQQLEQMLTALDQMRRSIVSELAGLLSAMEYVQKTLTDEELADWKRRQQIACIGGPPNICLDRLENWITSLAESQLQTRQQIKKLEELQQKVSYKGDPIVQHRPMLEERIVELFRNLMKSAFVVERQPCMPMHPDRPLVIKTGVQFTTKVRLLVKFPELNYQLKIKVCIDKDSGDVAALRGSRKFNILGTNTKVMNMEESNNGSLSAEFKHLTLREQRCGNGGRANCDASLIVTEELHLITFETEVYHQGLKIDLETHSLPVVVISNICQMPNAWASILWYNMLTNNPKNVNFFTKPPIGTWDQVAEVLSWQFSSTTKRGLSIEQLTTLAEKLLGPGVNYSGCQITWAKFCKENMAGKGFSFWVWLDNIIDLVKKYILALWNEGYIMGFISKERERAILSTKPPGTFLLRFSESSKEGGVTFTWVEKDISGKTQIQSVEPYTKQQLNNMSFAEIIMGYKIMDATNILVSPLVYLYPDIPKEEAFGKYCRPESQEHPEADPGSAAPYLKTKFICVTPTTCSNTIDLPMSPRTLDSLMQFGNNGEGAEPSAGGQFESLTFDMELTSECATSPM
Procedure, shortened: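 HepG2, MRTU-transfected, 24 h dosing. RNA → RT → PCR → FAM label → HpaI → CE. Bidirectional fit vs DMSO.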

[18] = ATG_TA_CIS: Attagene CIS-FACTORIAL HepG2 Assay for human TA Basal Promoter (AID 2282964); settings: HepG2 Attagene CIS-factorial TA basal promoter reporter; actives raise or lower the signal
Procedure, shortened: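 Steps: transfect HepG2 with MRTUs; dose 24 h; isolate RNA, DNase-treat, reverse-transcribe; PCR and FAM-label reporter cDNA; digest with HpaI 2h at 37 C; run capillary electrophoresis. Activity fitted both directions against DMSO.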

[19] = target: Hepatocyte nuclear factor 6 (Homo sapiens) (UniProt Q9UBC0); test: ATG_HNF6_CIS: Attagene CIS-FACTORIAL HepG2 Assay for human Hepatocyte Nuclear Factor 6 (HNF6) (AID 2282952); settings: HepG2 Attagene cis-factorial HNF6 reporter transcription; actives raise or lower the signal
Hepatocyte nuclear factor 6 (Homo sapiens), sequence (Q9UBC0 whole entry, looked up, the tested form may be a part): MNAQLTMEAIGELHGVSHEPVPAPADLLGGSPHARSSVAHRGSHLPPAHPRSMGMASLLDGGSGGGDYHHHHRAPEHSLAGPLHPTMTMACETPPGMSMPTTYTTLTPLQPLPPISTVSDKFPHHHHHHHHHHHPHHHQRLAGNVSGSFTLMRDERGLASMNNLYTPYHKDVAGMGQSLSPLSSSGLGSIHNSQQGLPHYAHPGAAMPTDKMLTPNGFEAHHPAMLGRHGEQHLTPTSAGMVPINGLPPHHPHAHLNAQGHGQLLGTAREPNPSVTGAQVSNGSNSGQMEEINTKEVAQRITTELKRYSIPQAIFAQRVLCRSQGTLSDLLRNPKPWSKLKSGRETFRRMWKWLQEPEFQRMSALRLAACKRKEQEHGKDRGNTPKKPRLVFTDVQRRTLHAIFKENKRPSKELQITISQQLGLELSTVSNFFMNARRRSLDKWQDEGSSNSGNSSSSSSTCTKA
Procedure, shortened: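 Twenty-four-hour chemical treatment of reporter-transfected HepG2 cells precedes RNA isolation, DNase-treated reverse transcription and PCR of reporter sequences. Labelled fragments are sized by capillary electrophoresis and fitted bidirectionally versus DMSO.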

Measured: AC50

Bile acid receptor (Homo sapiens), sequence (Q96RI1 whole entry, looked up): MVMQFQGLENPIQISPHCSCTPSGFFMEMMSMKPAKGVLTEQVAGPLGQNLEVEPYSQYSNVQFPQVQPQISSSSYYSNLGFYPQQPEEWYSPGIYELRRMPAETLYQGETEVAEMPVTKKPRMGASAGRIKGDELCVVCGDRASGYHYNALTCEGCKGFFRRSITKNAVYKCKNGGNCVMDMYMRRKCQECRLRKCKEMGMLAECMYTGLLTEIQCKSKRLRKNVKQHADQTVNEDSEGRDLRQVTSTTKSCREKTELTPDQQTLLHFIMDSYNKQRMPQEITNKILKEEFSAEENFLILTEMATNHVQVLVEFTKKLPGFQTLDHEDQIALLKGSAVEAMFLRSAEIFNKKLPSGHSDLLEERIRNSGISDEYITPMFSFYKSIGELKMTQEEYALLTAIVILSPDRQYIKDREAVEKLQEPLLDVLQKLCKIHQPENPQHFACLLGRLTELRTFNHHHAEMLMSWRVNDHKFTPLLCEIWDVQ

OCCCc1cccnc1
not listed: [19]
inactive: all other assays above

NCC(F)(F)C(F)(F)C(F)(F)C(F)(F)C(F)(F)C(F)(F)F
not listed: [7] | [9]
inactive: all other assays above

O=C(O)C(F)(F)C(F)(F)C(F)(F)C(F)(F)C(F)(F)C(F)(F)C(F)F
active: [12] 46.1 µM | [16] 63.5 µM
not listed: [11] | [13]
inactive: all other assays above

CCN(CC)c1ccc(C=O)cc1
active: [11] 27.7 µM
not listed: [9]
inactive: all other assays above

C=CC(=O)OCCC(F)(F)C(F)(F)C(F)(F)C(F)(F)F
active: [11] 43.8 µM
not listed: [7]
inactive: all other assays above

CCCCCCCCCCCCC[N+](C)(C)Cc1ccccc1
not listed: [9] | [13]
inactive: all other assays above

CO[Si](CCCOCC1CO1)(OC)OC (configuration not stated)
not listed: [19]
inactive: all other assays above

OCC(F)(F)C(F)(F)C(F)(F)C(F)(F)C(F)(F)C(F)(F)C(F)(F)C(F)(F)CO
active: [11] 16.6 µM
not listed: [7] | [9]
inactive: all other assays above

Nc1cc([N+](=O)[O-])cc(Cl)c1O
not listed: [11] | [19]
inactive: all other assays above

CC(C)OC(=O)COc1ccc(Cl)cc1Cl
active: [11] 68.8 µM
not listed: [9]
inactive: all other assays above

CCCCOC(=O)[C@H](C)O
not listed: [9] | [19]
inactive: all other assays above

NC(O)(C(F)(F)F)C(F)(F)F
not listed: [7] | [19]
inactive: all other assays above

Brc1nc2ccccc2s1
active: [6] 125 µM | [12] 18.1 µM
not listed: [7] | [9] | [11] | [19]
inactive: all other assays above

CC1CCCCC1
inactive: all assays above

C=CCOC(=O)CC(C)C
inactive: all assays above

From PubChem BioAssay (EPA / NIEHS)
